# Data published in PubChem BioAssay (Tox21).
# Inconclusive results are not listed. A call without a number means that no potency is given here. Calls of active or inactive are those of the source. Unless noted, calls come from the whole dose curve.
# Columns and labels:
# [1] = Nuclear factor erythroid 2-related factor 2/antioxidant responsive element (Nrf2/ARE) small molecule agonists: qHTS cell viability counter screen in human keratinocytes (AID 1919968; active = well fitted curve in the direction sought with a large enough effect in the repeat runs; an effect the other way counts as inactive or inconclusive; note: nearly all actives have a fitted effect of over 55% in size; note: potency is the fitted concentration of half-maximal effect)
# Outline: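 Measured as CellTiter-Fluor fluorescence, this readout tracks cytotoxicity in the same wells as the ARE-luciferase screen. HaCaT reporter cells (1,500/well) received compounds after a 5 h pre-incubation and were exposed for 23 h.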
# [2] = Nuclear factor erythroid 2-related factor 2/antioxidant responsive element (Nrf2/ARE) small molecule agonists: luciferase reporter gene qHTS assay in human keratinocytes (AID 1919969); note: nearly all actives have a fitted effect of over 35% in size; note: potency is the fitted concentration of half-maximal effect
# [3] = molecular target: Gonadotropin-releasing hormone receptor (Homo sapiens) (UniProt P30968); assay: Human gonadotropin-releasing hormone receptor (GnRHR) small molecule agonists, calcium flux assay in GnRHR-HEK293 cells (AID 1920063); note: nearly all actives have a fitted effect of over 35% in size
# Sequence of Gonadotropin-releasing hormone receptor (Homo sapiens) (P30968 whole entry, looked up): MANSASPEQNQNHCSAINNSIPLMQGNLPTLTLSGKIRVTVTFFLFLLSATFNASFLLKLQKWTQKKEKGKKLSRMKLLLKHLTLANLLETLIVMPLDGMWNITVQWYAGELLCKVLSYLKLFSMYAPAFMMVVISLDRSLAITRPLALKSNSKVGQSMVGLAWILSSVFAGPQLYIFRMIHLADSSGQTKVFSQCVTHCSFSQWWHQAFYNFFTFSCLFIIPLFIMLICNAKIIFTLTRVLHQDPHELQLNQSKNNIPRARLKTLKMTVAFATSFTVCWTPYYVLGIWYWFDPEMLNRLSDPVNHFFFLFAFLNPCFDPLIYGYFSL
# Outline: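 Fluorescence kinetics (480 nm excitation, 540 nm emission; 3 min, 1 s steps) report calcium mobilisation in human GnRHR-HEK293 cells in agonist mode. Dye incubation: 1 h, 37 C.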
# [4] = molecular target: KiSS-1 receptor (Homo sapiens) (UniProt Q969F8); assay: Human kisspeptin (KISS1R) small molecule agonists, calcium flux assay in KISS1R-HEK293 cells (AID 1920064; active = well fitted curve in the direction sought with a large enough effect in the repeat runs; an effect the other way counts as inactive or inconclusive)
# Sequence of KiSS-1 receptor (Homo sapiens) (Q969F8 whole entry, looked up): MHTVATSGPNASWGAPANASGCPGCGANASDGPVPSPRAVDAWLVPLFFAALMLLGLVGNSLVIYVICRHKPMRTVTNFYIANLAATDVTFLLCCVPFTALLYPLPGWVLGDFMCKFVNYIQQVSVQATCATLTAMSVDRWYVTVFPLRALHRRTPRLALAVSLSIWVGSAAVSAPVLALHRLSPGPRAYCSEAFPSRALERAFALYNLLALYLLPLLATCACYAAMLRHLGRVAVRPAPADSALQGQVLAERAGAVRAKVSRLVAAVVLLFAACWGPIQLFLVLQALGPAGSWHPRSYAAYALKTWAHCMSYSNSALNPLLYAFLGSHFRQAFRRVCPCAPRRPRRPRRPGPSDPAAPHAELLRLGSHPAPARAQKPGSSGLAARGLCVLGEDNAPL
# Outline: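 Measures KISS1R agonism through calcium-sensitive dye fluorescence in stably transfected HEK293 cells, read for 3 min after pin-tool compound delivery; 15-point titrations in triplicate.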
# [5] = G protein-coupled receptor (GPCR) small molecule agonists, calcium flux assay: HEK293 wild type cell line counter screen (AID 1920065)
# Outline: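 Readout: fluorescence at 480 nm excitation/540 nm emission, sampled at 1 s intervals for 3 min. Cells had been cultured 18 h, then dye-loaded 1 h at 37 C before compound or ATP addition.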
# [6] = p53 small molecule agonists, cell-based qHTS assay with rat liver microsomes (AID 1963578)
# Outline: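 Agonist mode in p53RE-bla reporter cells, with compounds co-incubated 16 h at 37 C alongside 0.5 mg/mL rat liver microsomes and 0.5 mg/mL NADPH (final), followed by a 2 h LiveBLAzer detection step.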
# [7] = p53 small molecule agonists, cell-based qHTS assay with human liver microsomes: qHTS cell viability counter screen (AID 1963579); note: nearly all actives have a fitted effect of over 45% in size
# Outline: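 Metabolically activated exposure: compounds, human liver microsomes and NADPH (0.5 mg/mL final apiece) were added to p53RE-bla cells seeded 5 h earlier, left 16 h at 37 C, and then assessed for viability by CellTiter-Glo luminescence.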
# [8] = p53 small molecule agonists, cell-based qHTS assay with rat liver microsomes: qHTS cell viability counter screen (AID 1963580); note: nearly all actives have a fitted effect of over 45% in size
# Outline: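 HCT-116 p53RE-bla, 4,000 cells/well, 5 h pre-incubation; cpd + rat liver microsomes 0.5 mg/mL + NADPH 0.5 mg/mL (final); 16 h, 37 C; CellTiter-Glo, 30 min RT; luminescence.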
# [9] = molecular target: Beta-2 adrenergic receptor (Homo sapiens) (UniProt P07550); assay: Adrenergic beta2 receptor (ADRB2) small molecule agonists, cell-based qHTS assay (AID 1963593);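 note: CHO cells stably overexpressing human ADRB2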
# Sequence of Beta-2 adrenergic receptor (Homo sapiens) (P07550 whole entry, looked up): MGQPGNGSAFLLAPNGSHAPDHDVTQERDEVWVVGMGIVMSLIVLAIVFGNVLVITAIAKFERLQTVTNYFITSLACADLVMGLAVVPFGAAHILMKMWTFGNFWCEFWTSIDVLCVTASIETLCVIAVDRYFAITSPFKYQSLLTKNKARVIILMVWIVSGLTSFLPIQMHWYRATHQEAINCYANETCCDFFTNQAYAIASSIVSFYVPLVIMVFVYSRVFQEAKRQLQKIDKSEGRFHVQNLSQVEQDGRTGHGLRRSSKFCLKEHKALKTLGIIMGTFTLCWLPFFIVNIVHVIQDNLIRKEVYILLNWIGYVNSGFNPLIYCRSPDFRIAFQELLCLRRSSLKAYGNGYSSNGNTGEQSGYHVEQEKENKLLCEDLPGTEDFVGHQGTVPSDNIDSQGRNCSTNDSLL
# Outline: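 CHO cells stably over-expressing ADRB2 were plated overnight at 37C, then dosed with compounds plus a stimulation mix containing 100uM IBMX and 25uM Ro-20-1724 for 0.5hr at room temperature. cAMP was measured by HTRF competition, 1hr.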
# [10] = molecular target: D(2) dopamine receptor (Homo sapiens) (UniProt P14416); assay: Dopamine D2 receptor (DRD2) small molecule agonists, cell-based qHTS assay (AID 1963594); note: nearly all actives have a fitted effect of over 35% in size
# Sequence of D(2) dopamine receptor (Homo sapiens) (P14416 whole entry, looked up): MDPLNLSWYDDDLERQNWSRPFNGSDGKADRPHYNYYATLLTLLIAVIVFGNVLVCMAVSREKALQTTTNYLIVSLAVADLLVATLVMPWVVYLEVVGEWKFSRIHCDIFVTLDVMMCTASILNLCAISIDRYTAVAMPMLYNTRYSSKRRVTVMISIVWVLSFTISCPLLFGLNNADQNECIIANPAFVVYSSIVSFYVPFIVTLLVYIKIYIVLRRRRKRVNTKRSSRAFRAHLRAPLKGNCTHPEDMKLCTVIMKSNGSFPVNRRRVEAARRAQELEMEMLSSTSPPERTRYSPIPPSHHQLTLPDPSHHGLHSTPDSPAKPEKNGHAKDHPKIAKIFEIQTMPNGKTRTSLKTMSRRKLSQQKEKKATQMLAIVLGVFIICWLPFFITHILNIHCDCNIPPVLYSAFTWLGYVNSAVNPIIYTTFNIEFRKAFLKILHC
# Outline: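 cAMP accumulation in DRD2-HEK293 cells measured by HTRF after 1 h detection; compounds added 10 min before NKH477 (200nM […]) forskolin-analogue stimulation, 30 min at room temperature, with Ro20-1724 present at 0.1 mM final.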
# [11] = molecular target: D(2) dopamine receptor (Homo sapiens) (UniProt P14416); assay: Dopamine D2 receptor (DRD2) small molecule antagonists, cell-based qHTS assay (AID 1963595; active = well fitted inhibition curve with a large enough effect in the signal ratio in the repeat runs, with a control signal flat; the % refers to the signal ratio; note: potency is the fitted concentration of half-maximal effect)
# Outline: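 HTRF cAMP read-out at 665 and 620 nm emission (340 nm excitation). Antagonist mode: compounds were tested against 12 nM quinpirole in DRD2-HEK293 cells, with 200 nM NKH477 raising cAMP and 0.1 mM Ro20-1724 blocking its breakdown.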
# [12] = p53 small molecule agonists, cell-based qHTS assay: qHTS cell viability counter screen (AID 1963581); note: nearly all actives have a fitted effect of over 45% in size; note: potency is the fitted concentration of half-maximal effect
# Outline: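 In the same plates used for the p53 bla reporter, HCT-116 cells given compounds for 16 h at 37 C received CellTiter-Glo; luminescence was recorded 30 min later at room temperature.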
# [13] = p53 small molecule agonists, cell-based qHTS assay (AID 1963582; active = well fitted activation curve with a large enough effect in the signal ratio in the repeat runs, not every such curve was filed as active; the % refers to the signal ratio)
# Outline: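 Compounds are pin-transferred in DMSO onto p53RE-bla cells and incubated 16 h at 37 C. The B/G FRET beta-lactamase substrate is then applied for 2 h at RT and fluorescence recorded.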
# [14] = molecular target: 5-hydroxytryptamine receptor 2A (Homo sapiens) (UniProt P28223); assay: 5-hydroxytryptamine receptor 2A (HTR2A) small molecule antagonists, cell-based qHTS assay (AID 1963586); note: nearly all actives have a fitted effect of over 45% in size; note: potency is the fitted concentration of half-maximal effect
# Sequence of 5-hydroxytryptamine receptor 2A (Homo sapiens) (P28223 whole entry, looked up): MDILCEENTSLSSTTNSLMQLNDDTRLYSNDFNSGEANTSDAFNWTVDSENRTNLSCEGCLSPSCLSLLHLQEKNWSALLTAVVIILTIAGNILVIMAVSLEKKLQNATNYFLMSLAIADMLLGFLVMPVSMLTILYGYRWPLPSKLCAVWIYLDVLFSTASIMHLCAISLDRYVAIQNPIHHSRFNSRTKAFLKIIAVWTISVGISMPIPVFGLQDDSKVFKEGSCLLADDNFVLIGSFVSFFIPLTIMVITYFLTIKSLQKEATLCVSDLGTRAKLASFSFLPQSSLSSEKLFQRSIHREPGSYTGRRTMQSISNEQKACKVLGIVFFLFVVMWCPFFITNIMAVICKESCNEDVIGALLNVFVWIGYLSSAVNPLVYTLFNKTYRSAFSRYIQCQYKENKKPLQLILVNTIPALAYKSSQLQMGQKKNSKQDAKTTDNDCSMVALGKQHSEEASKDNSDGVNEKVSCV
# Outline: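 Antagonist-mode intracellular calcium assay: DOI (4 nM) added after 5 min compound pre-incubation at room temperature to dye-loaded HTR2A-CHO cells. Fluorescence followed for 3 min, sampled every second.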
# [15] = molecular target: Muscarinic acetylcholine receptor M1 (Homo sapiens) (UniProt P11229); assay: Cholinergic receptor muscarinic 1 (CHRM1) small molecule antagonists, cell-based qHTS assay (AID 1963588); note: nearly all actives have a fitted effect of over 40% in size; note: potency is the fitted concentration of half-maximal effect
# Sequence of Muscarinic acetylcholine receptor M1 (Homo sapiens) (P11229 whole entry, looked up): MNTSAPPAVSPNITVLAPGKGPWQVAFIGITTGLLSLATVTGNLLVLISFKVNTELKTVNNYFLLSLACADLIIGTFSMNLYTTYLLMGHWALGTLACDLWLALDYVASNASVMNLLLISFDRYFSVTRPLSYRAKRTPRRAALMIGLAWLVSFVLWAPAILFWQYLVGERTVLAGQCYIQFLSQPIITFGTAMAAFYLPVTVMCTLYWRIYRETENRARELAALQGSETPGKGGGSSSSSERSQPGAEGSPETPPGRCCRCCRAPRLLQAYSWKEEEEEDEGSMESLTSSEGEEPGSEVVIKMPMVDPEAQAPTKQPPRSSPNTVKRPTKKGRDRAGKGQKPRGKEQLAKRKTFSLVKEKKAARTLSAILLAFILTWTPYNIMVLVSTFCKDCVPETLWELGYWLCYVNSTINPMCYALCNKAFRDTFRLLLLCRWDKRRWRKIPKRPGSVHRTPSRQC
# Outline: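 CHRM1-CHO calcium-flux assay, antagonist mode. Cells were seeded 18 h, dye-loaded 1 h at 37 C and given compound for 5 min at RT, then acetylcholine was added at 50nM. FDSS fluorescence was read 3 min; 15 concentrations, three runs.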
# [16] = molecular target: Muscarinic acetylcholine receptor M1 (Homo sapiens) (UniProt P11229); assay: Cholinergic receptor muscarinic 1 (CHRM1) small molecule agonists, cell-based qHTS assay (AID 1963589); note: nearly all actives have a fitted effect of over 35% in size
# Outline: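 Each compound was tested at 15 concentrations across three independent runs on dye-loaded CHO cells stably expressing human CHRM1, reading intracellular calcium fluorescence kinetically at 1 sec intervals.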
# [17] = cAMP Responsive Elements (CRE) small molecule agonists, cell-based qHTS assay (AID 1963590)
# Outline: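 Cell line: CRE-bla HEK 293T; medium DMEM/10% dialyzed FBS/0.1 mM NEAA/1 mM pyruvate/25 mM HEPES; 3 h compound exposure; beta-lactamase FRET readout after 2 h substrate loading at RT.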
# [18] = molecular target: 5-hydroxytryptamine receptor 2A (Homo sapiens) (UniProt P28223); assay: 5-hydroxytryptamine receptor 2A (HTR2A) small molecule agonists, cell-based qHTS assay (AID 1963587); note: nearly all actives have a fitted effect of over 30% in size
# Outline: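 Kinetic calcium-flux fluorescence (2 min, 1 sec intervals) after compound addition in agonist mode. HTR2A-CHO cells were cultured 18 h, then dye-loaded 1 h at 37 C.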
# [19] = cAMP Responsive Elements (CRE) small molecule antagonists, cell-based qHTS assay (AID 1963591; active = well fitted inhibition curve with a large enough effect in the signal ratio in the repeat runs, not every such curve was filed as active; the % refers to the signal ratio)
# Outline: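 Inhibition of NKH477-driven (0.25 uM final) CRE-beta-lactamase signal in HEK293T cells, 3 h compound exposure at 37 °C, detected by FRET substrate fluorescence.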
# [20] = molecular target: Beta-2 adrenergic receptor (Homo sapiens) (UniProt P07550); assay: Adrenergic beta2 receptor (ADRB2) small molecule antagonists, cell-based qHTS assay (AID 1963592); note: series mostly up to about 92 µM; nearly all actives have a fitted effect of over 50% in size
# Outline: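 Cells (CHO, stable ADRB2 overexpression) incubated 18-20hr at 37C; compounds added from DMSO; agonist mix (1nM isoproterenol, 100uM IBMX, 25uM Ro-20-1724) added; 0.5hr RT; d2-cAMP and anti-cAMP-cryptate added; 1hr RT; 665/615 nm read.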
SMILES,Potency [1],Potency [2],Potency [3],Potency [4],Potency [5],Potency [6],Potency [7],Potency [8],Potency [9],Potency [10],Potency [11],Potency [12],Potency [13],Potency [14],Potency [15],Potency [16],Potency [17],Potency [18],Potency [19],Potency [20]
CN(C)[C@@H]1C(=O)C(C(N)=O)=C(O)[C@@]2(O)C(=O)C3=C(O)c4c(O)ccc(Cl)c4[C@@](C)(O)[C@H]3C[C@@H]12,inactive,inactive,inactive,inactive,inactive,inactive,inactive,inactive,inactive,inactive,inactive,–,–,–,–,–,–,–,–,–
O=C(CCCN1CCC(n2c(=O)[nH]c3ccccc32)CC1)c1ccc(F)cc1,inactive,inactive,inactive,inactive,inactive,inactive,inactive,inactive,–,–,0.0422 µM (active),inactive,inactive,1.83 µM (active),2.05 µM (active),inactive,inactive,–,–,–
CC[C@H](C)[C@H]1O[C@]2(C=C[C@@H]1C)C[C@@H]1C[C@@H](C/C=C(\C)[C@@H](O[C@H]3C[C@H](OC)[C@@H](O[C@H]4C[C@H](OC)[C@@H](O)[C@H](C)O4)[C@H](C)O3)[C@@H](C)/C=C/C=C3\CO[C@@H]4[C@H](O)C(C)=C[C@@H](C(=O)O1)[C@]34O)O2,16.1 µM (active),inactive,inactive,inactive,inactive,inactive,inactive,inactive,inactive,inactive,inactive,19.1 µM (active),–,–,–,–,–,–,–,–
CCOP(=S)(S)OCC,inactive,64.4 µM (active),inactive,inactive,inactive,–,inactive,inactive,inactive,inactive,inactive,inactive,inactive,inactive,inactive,inactive,inactive,inactive,–,–
O=S(=O)(O)F,inactive,inactive,inactive,inactive,inactive,–,inactive,inactive,–,inactive,inactive,inactive,–,inactive,inactive,inactive,inactive,inactive,inactive,inactive
O=C1NC(=O)C(=O)C(=O)N1,inactive,inactive,inactive,inactive,inactive,–,inactive,inactive,inactive,inactive,inactive,inactive,–,inactive,inactive,inactive,inactive,inactive,–,inactive
CC(O)CCl (stereo not drawn),inactive,inactive,inactive,inactive,inactive,–,inactive,inactive,–,inactive,inactive,inactive,–,inactive,inactive,inactive,inactive,inactive,inactive,inactive
CCOC(=O)Cc1ccccc1,inactive,inactive,inactive,inactive,inactive,–,inactive,inactive,–,inactive,inactive,inactive,–,inactive,inactive,inactive,inactive,inactive,inactive,inactive
